Measurements as given in PubChem BioAssay AID434970 (Sanford-Burnham Center for Chemical Genomics, 2010).
Hit rate of the full screen: of about 11,000 compounds, about 310 (2.8%) were called active. This is one part of a sample in which actives are shown more often than they occur. No stated cut-off is given here; in the data, active means activity change below about -85%; inactive means the rest.

Tested on: intestinal alkaline phosphatase [Mus musculus]
Assay: mouse intestinal phosphatase enzyme activation – biochemical, luminescence, single concentration, confirmation (AID 434970)
Conditions: purified mouse IAP, CDP-Star luminescence, 30 min, at 10 µM; activation factor: measured here: IAP activation factor, stronger effect = higher value; activity change, negative = activation: stronger effect = lower value

Compound | activation factor | activity change, negative = activation
CCOC(=O)c1sc(N=NC2=C(O)CC(C)(C)CC2=O)c(C(=O)OCC)c1C | 3.1 | -210% (active)
O=C(c1ccc(S(=O)(=O)N2CCCCC2)cc1)N1CCCc2ccccc21 | 0.98 | 2.05% (inactive)
COc1ccc(NC2=C(C(C)=O)C(c3ccc(OC)c(OC)c3)C(C(C)=O)C(C)(O)C2)cc1 (centres undefined) | 1.08 | -7.85% (inactive)
O=C(Nc1ccc(F)cc1)Nc1ccccc1N1CCCCC1 | 1.58 | -57.8% (inactive)
COC(=O)c1ccc(CC(=O)c2c(C)cc(O)cc2O)o1 | 0.877 | 12.3% (inactive)
Cc1cc(NC(=O)C2CCN(S(=O)(=O)c3cnc[nH]3)CC2)ccc1Br | 0.935 | 6.5% (inactive)
CCN(CC)CCNC(=O)C1c2ccccc2C(=O)N(CCOC)C1c1ccc(F)cc1 (centres undefined) | 0.972 | 2.85% (inactive)
S=C(NCCC(c1ccccc1)c1ccccc1)Nc1ccccc1Cl | 1.84 | -84.1% (inactive)
CC(C)Cc1ccc(CN2CCC(n3nccc3NC(=O)C3CCCC3)CC2)cc1 | 1.98 | -98.2% (active)
S=C(NCC1COc2ccccc2O1)Nc1ccc(Br)cc1 (centres undefined) | 1.68 | -68.1% (inactive)
CC(C)OC(=O)NCCOC(=O)Nc1cccc(Cl)c1 | 2.12 | -112% (active)
O=C(CCCNS(=O)(=O)c1cccs1)N1CCN(c2ccc(F)cc2)CC1 | 0.934 | 6.55% (inactive)
COc1ccc(C(=O)Nc2ccccc2C(=O)N/N=C/c2cccc3ccccc23)cc1 | 1.02 | -1.95% (inactive)
CN(C)CCCNC(=O)C[C@H]1C[C@H](C(=O)N2CCCCC2)[C@@]2(CCc3ccccc3)c3[nH]c4cc(CCC(=O)N(C)C)ccc4c3CCN2C1=O | 1.1 | -10.1% (inactive)
CCOC(=O)C1=CN(Cc2cccc(F)c2)S(=O)(=O)N(CC)C1c1ccc(F)c(Cl)c1 (centres undefined) | 1.1 | -9.9% (inactive)
C#CCOCCOCCOCCNc1nc(N2CCN(C(=O)[C@H](Cc3cc4ccccc4[nH]3)n3cc([C@@H](N)CC(C)C)nn3)CC2)nc(N2CCN(C(=O)[C@H](Cc3cc4ccccc4[nH]3)n3cc([C@@H](N)CC(C)C)nn3)CC2)n1 | 1.61 | -60.9% (inactive)
COc1cc(CNc2ncnc3c2[nH]c2ccc(C)cc23)cc(OC)c1 | 2.97 | -197% (active)
C#CCOCCOCCOCCNc1nc(N2CCN(C(=O)CCCCCCCCCCNC(=O)Cn3cc(C[C@@H](C)O)nn3)CC2)nc(N2CCN(C(=O)CCCCCCCCCCNC(=O)[C@H](CCCCN)n3cc(C[C@@H](C)CC)nn3)CC2)n1 | 2.76 | -176% (active)
CC(C)N(C(=O)[C@H]1C[C@H](CC(=O)NC(C)(C)C)C(=O)N2CCc3c([nH]c4cc(-c5ccco5)ccc34)[C@]12C)C(C)C | 1.09 | -9% (inactive)

Compound | activation factor | activity change, negative = activation
O=C(Nc1ccc(Cl)c(Cl)c1)Nc1cc(S(=O)(=O)N2CCOCC2)ccc1N1CCCC1 | 2.53 | -153% (active)
CCOc1ccc(C(=S)N2CCCC2)cc1 | 0.949 | 5.1% (inactive)
Cc1ccccc1C1C(C#N)=C2N=C(N)c3c(sc4c3CCCCC4)N2C2=C1C(=O)CCC2 (centres undefined) | 0.831 | 16.9% (inactive)
O=C(Nc1cccc(Cl)c1)NC1CC2CCC1C2 (centres undefined) | 2.64 | -164% (active)
Cc1nn(C)c(C)c1NC(=O)Nc1ccc(Cl)c(Cl)c1 | 1.62 | -62.2% (inactive)
CC(C)=CCC/C(C)=C/CNC(=O)C[C@H]1C[C@H](C(=O)N(C(C)C)C(C)C)[C@@]2(C)c3[nH]c4ccc(Cl)cc4c3CCN2C1=O | 1.25 | -25.1% (inactive)
Cc1ccc2[nH]c3c(N4CCN(Cc5ccccc5)CC4)ncnc3c2c1 | 1.25 | -24.6% (inactive)
O=C(O)CC(c1cccc(Cl)c1)n1cccc1 (centres undefined) | 0.964 | 3.65% (inactive)
Cc1ccccc1NC(=O)NCCCN1CCN(c2ccccc2)CC1 | 1.27 | -27.2% (inactive)
COc1ccc(-c2noc(CCC(=O)N3CCN(c4ccc(C(F)(F)F)cc4)CC3)n2)cc1 | 1.05 | -4.65% (inactive)
O=C(CSc1ncn[nH]1)NCCc1ccccc1 | 1.1 | -10.3% (inactive)
C#CCOCCOCCOCCNc1nc(N2CCOCC2)nc(N2CCN(C(=O)CCCCCCCCCCNC(=O)[C@H]([C@@H](C)CC)n3cc(CCCCN=C(N)N)nn3)CC2)n1 | 2.37 | -137% (active)
Cc1ccc(-c2nnn(CC(=O)N3CCCc4ccccc43)n2)cc1 | 1.06 | -6.35% (inactive)
Fc1ccc(CNc2nc(-c3ccco3)cc(C(F)(F)F)n2)cc1 | 0.991 | 0.9% (inactive)
NC(=O)C1CCN(c2ncnc3c(-c4ccccc4)nsc23)CC1 | 0.947 | 5.35% (inactive)
O=C(Oc1cccc(NC(=O)c2ccco2)c1)c1ccc(Br)c(S(=O)(=O)N2CCCCC2)c1 | 0.907 | 9.3% (inactive)
CC(NC(=O)Nc1ccc(Cl)cc1)C(c1cccs1)N1CCOCC1 (centres undefined) | 1.71 | -71.1% (inactive)
CCn1cc(CN2CCC(C(=O)Nc3cccc(-c4cccc(Cl)c4)c3)CC2)cn1 | 4.29 | -329% (active)
